Compounds with a hit are over-represented: about 4.2% of the library has one in this group of screens.
TRPV1 potentiator = HTS Assay for Compounds that Act as Potentiators of the Vanilloid Receptor 1. TRPV1-expressing cells, Fluo-8 calcium influx, capsaicin EC20 potentiation. potentiation, % at 8.33 µM. 320,000 compounds, 0.02% hits. Transient receptor potential cation channel subfamily V member 1 (Homo sapiens), Q8NER1; in the data active = potentiation above about 80%; inconclusive = between about 30% and that limit
Target sequence (Q8NER1 whole entry, looked up): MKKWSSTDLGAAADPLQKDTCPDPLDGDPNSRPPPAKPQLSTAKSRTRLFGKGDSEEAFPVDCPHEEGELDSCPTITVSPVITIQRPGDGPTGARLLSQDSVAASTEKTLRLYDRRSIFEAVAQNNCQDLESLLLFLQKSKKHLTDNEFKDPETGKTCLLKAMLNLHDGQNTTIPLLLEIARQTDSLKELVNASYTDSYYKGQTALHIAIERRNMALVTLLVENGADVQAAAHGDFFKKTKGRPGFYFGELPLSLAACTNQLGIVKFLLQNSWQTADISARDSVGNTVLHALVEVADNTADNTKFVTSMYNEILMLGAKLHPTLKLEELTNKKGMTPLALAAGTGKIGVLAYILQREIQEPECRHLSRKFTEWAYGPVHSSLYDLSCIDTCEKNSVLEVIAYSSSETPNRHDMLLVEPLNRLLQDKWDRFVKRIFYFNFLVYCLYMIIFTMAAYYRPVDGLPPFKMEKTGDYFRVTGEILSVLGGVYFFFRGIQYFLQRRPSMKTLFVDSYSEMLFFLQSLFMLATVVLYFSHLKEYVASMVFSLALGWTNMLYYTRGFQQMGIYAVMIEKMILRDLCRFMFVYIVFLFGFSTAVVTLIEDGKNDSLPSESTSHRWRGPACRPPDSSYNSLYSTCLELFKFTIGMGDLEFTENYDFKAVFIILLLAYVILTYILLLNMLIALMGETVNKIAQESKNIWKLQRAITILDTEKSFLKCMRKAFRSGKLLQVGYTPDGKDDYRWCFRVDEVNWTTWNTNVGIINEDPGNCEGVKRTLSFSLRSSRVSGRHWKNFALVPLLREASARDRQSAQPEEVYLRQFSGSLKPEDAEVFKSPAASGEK
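TRPV1-expressing cells were cultured overnight at 35.5C and loaded with Fluo-8 calcium dye for 40 to 90 min at room temperature. After a 10 s baseline, compound was added and calcium influx was read kinetically for 3 min (ex 480/em 520 nm).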
TRPV1 agonist = HTS Assay for Compounds that Act as Agonists of the Vanilloid Receptor 1; Transient receptor potential cation channel subfamily V member 1 (Homo sapiens), Q8NER1; TRPV1-expressing cells, Fluo-8 calcium influx, agonist mode; activation, % at 8.33 µM; 320,000 compounds, 0.19% hits; AID 540275, 2011; in the data active = activation above about 80%; inconclusive = between about 30% and that limit
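TRPV1-expressing cells were cultured overnight at 35.5C and loaded with Fluo-8 calcium dye for 40 to 90 min at room temperature. After a 10 s baseline, compound was added and calcium influx was read kinetically for 3 min (ex 480/em 520 nm).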
D1 PAM = Potentiators of Human D1 Dopamine Receptor: qHTS. D(1A) dopamine receptor (Homo sapiens), P21728. HEK293 TREx D1 cells, calcium flux, dopamine EC20 potentiation. 360,000 compounds, 0.036% hits. potentiation, % at 10 µM; in the data active = potentiation above about 30%
D1 agonist = Allosteric Agonists of the Human D1 Dopamine Receptor: qHTS; 360,000 compounds, 1% hits; activation, % at 2 µM; HEK293 T-REx D1 cells, calcium flux, agonist mode; D(1A) dopamine receptor (Homo sapiens), P21728; in the data active = activation above about 30%
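Tetracycline-induced HEK293 TREx D1 cells, force-coupled to calcium signalling, were dye-loaded with a no-wash calcium kit. Compound was pin-added after a 10 s baseline. Fluorescence was read kinetically at 1 cycle/s for 180 s, with calcium rises flagged as agonism.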
D1 antag = Antagonist of Human D 1 Dopamine Receptor: qHTS. HEK293 TREx D1 cells, calcium flux, dopamine EC80; hits give low values. activity change, negative = inhibition, % at 10 µM. 360,000 compounds, 3.2% hits; in the data active = activity change below about -30%
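Kinetic fluorescence of a calcium dye serves as the read-out. D1-expressing Hek293 Trex cells, induced overnight at 30 C, are exposed to compound for 180 s before an EC80 dopamine addition, then read 180 s further.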
Hits are given with their value; . = inactive; ? = inconclusive; / = no result given.

SMILES	TRPV1 potentiator	TRPV1 agonist	D1 PAM	D1 agonist	D1 antag
COc1cccc2c1Oc1ncccc1N(C(=O)CCC(=O)NC(C)C)C2	/	/	.	.	.
COCCC(=O)N1CCC(Oc2ccc(C(=O)N3CCCC(OC)C3)cc2)CC1 (stereo unspecified)	.	.	.	.	-35
CC(C)c1ccc(S(=O)(=O)c2nnn3c2nc(N2CCCCC2)c2sccc23)cc1	/	/	.	.	.
CS(=O)(=O)Nc1nnc(SCC(=O)Nc2cccc([N+](=O)[O-])c2)s1	.	.	.	.	-79
COc1ccc(NC(=O)CCCc2nnc3n(C)c(=O)c4sccc4n23)cc1	.	.	.	.	-31.1
COc1cc(C(CC(=O)N2CCN(c3ccccc3)CC2)c2c(OC)cc(OC)c3ccc(=O)oc23)cc(OC)c1OC (stereo unspecified)	.	.	.	.	-42
COc1ccc(-c2onc(C)c2C)cc1S(=O)(=O)N(C)Cc1ccccc1	/	/	.	.	.
COCCN(C(=S)Nc1ccccc1OC)C1CCN(C(C)=O)CC1	.	.	.	.	-34.6
CCC(=O)N/N=C/c1ccc(-c2ccc([N+](=O)[O-])cc2)o1	.	.	.	.	.
CC1=C(C(=O)Nc2cccc(C(F)(F)F)c2)C2(CCCCC2)OC1=O	/	/	.	.	.
CCOC(=O)c1noc2nc(C)n(Cc3cccc(C#N)c3)c(=O)c12	/	/	.	.	.
CNNC(=S)Nc1cccc(C(F)(F)F)c1	.	.	.	.	.
CCn1nc(C)cc1C(=O)OCC(=O)c1ccc(Cl)cc1	.	.	.	.	-63.4
CC(=O)N1CCc2cc(Br)cc(S(=O)(=O)N3CCN(c4cccc(C)c4)C(C)C3)c21 (stereo unspecified)	/	/	.	.	.
COC(=O)c1cc(Nc2cc(C)c3c(O)cccc3n2)cc(C(=O)OC)c1	.	.	.	.	.
Cc1ccc2nc(-c3ccccc3F)c(Nc3ccc(Cl)cc3)n2c1	/	/	.	.	.
CCN(CC)CCN(C(=O)c1ccco1)c1nc2ccc(Br)cc2s1	/	/	.	.	.
O=C(Nc1ccc(Cl)cc1)c1csc(-c2ccncc2)n1	.	.	.	.	.
Cc1ccc(OCCN2CCOCC2)cc1C	.	.	.	.	.
Cc1cc(C)cc(NC(=O)CCc2nnc3n(C)c(=O)c4sccc4n23)c1	/	/	.	.	-45.8
CCNS(=O)(=O)c1ccc(NC(=O)Cn2nc(C(F)(F)F)cc2C)cc1	.	.	.	.	-39
CC(C)(c1ccccc1)c1ccc(OCC(O)CNC2CCN(Cc3ccccc3)CC2)cc1 (stereo unspecified)	.	.	.	67	.
CCn1nc(C)cc1C(=O)Sc1ccc(Cl)cc1Cl	.	.	.	.	.
O=C(Nc1ccc2c(c1)CCCN2C(=O)c1cccs1)c1c(F)cccc1Cl	.	.	.	.	-44
CC1=NNC(=O)/C1=C\c1cn(-c2ccccc2)nc1-c1cccs1	.	.	.	.	-39.6
SMILES	TRPV1 potentiator	TRPV1 agonist	D1 PAM	D1 agonist	D1 antag
COc1cc2nc(CN3CCN(C(c4ccccc4)c4ccccc4)CC3)[nH]c(=O)c2cc1OC	.	.	.	.	.
CN(CC(=O)Nc1ccc(N2CCOCC2)cc1)C(=O)c1cn(-c2ccccc2)nc1-c1ccccc1	.	.	.	.	.
Cc1cccc(N2C(N)=C(C#N)C(C#N)(C#N)C2c2ccccc2)c1 (stereo unspecified)	.	.	.	.	.
COc1ccc(Nc2nc3ccccc3s2)cc1	.	.	.	.	-38
CC(C)N(C(=O)Cn1cc(S(=O)(=O)Cc2ccc(Br)cc2)c2ccccc21)C(C)C	/	/	.	.	.
CC(C)(C)OC(=O)NCc1ccc(CNC(=O)c2nc[nH]c2C(=O)NCc2ccccc2)cc1	.	.	.	.	-53
COc1ccc(CNC(=O)CCCSc2ccccc2)cc1	.	?	/	.	.
O=C(CCN1CCN(c2ccccc2)CC1)c1ccc(Br)cc1	.	.	.	.	-30
CCOC(=O)c1ccc(NC(=O)Cc2noc3ccc(C)cc23)cc1	/	/	.	.	.
COc1ccc(Cn2c(CCC(=O)Nc3cc(OC)c(OC)c(OC)c3)nc3cccnc32)cc1	/	/	.	.	-47
O=C(Nc1ccccc1)c1cccc(S(=O)(=O)Nc2ccccn2)c1	.	.	.	.	.
CCOc1ccc(C2C=C(c3ccccc3)Nc3nnnn32)cc1 (stereo unspecified)	.	.	.	.	.
CCN(CC)CCC(c1ccc(N(C)C)cc1)c1c(OC)cc(OC)c2c(-c3ccccc3)cc(=O)oc12 (stereo unspecified)	.	.	.	39	-47
Nc1ncc(S(=O)(=O)NCc2ccccc2)cn1	/	/	.	.	.
COc1ccccc1N1C(=O)C2C(C(=O)c3ccccc3)=NN(c3ccc(C)cc3)C2C1=O (stereo unspecified)	.	.	.	150	.
O=C(NCc1nc2ccccc2n1Cc1ccccc1Cl)c1ccccc1	/	/	.	.	.
O=C1CSC2(C(=O)N(Cc3c(F)cccc3Cl)c3ccccc32)N1c1ccc(F)c(F)c1 (stereo unspecified)	/	/	.	.	.
C#CCSc1nnc(CSc2nc3ccccc3s2)n1-c1ccccc1	.	.	.	.	-30
CN(C)/C=C(\C(=O)c1ccccc1)c1nnnn1-c1ccccc1	.	.	.	.	.
CCC1CCCCN1CCCNC(=O)CCC(=O)N1CCOc2ccccc21 (stereo unspecified)	?	.	.	.	-30
CCCC(=O)Nc1nc(C)c(C(C)=O)s1	.	.	.	.	.
CCCOC(=O)c1ccc(NC(=O)c2cc(=O)[nH]c3ccccc23)cc1	.	.	.	.	-33
CCc1sc(C(=O)NC2CCN(C)CC2)cc1Br	?	.	.	36.4	.
Cc1cccc(C)c1N(CC(O)Cn1c2ccccc2c2ccccc21)S(C)(=O)=O (stereo unspecified)	.	.	.	.	-36
CC1(C)CC(=O)C2=C(C1)c1c(ccc3ccccc13)NC2c1ccco1 (stereo unspecified)	.	.	30	.	.
CC(=O)c1ccc(N2CCN(C(=O)c3ccco3)CC2)c(F)c1	.	.	.	.	.
COc1ccccc1CNC(=O)CN(C)S(=O)(=O)c1ccc2c(c1)n(C)c(=O)c(=O)n2C	.	.	.	.	.
Cc1ccc2nc(NC(=O)c3ccc4c(c3)OCO4)sc2c1	.	82	.	.	.
O=C(Nc1ccc(F)cc1)c1cccc(N2CCCS2(=O)=O)c1	/	/	.	.	.

Screening results from PubChem.
